# Measurements reported in a collection of fitness landscapes (doi:10.1016/j.celrep.2020.107928).
# Over roughly 81,000 sequences, “one-hybrid fitness for binding parS DNA” has its median near -0.17; the highest 2% begin near 0.51. The sample as a whole holds a higher share of the highest values than the screen did.
# B1: Caulobacter ParB omega fusion; a variant is named by its letters at X, in order, B8GW30 (parent)
# chain: MESVVVGEPGMSEGRRGLGRGLSALLGEVDAAPAQAPGEQLGGSREAPIEILQRNPDQPRRTFREEDLEDLSNSIREKGVLQPILVRPSPDTAGEYQIVAGERAWRAAQRAGLKTVPIMVRELDDLAVLEIGIIENVQRADLNVLEEALSYKVLMEKFERTQENIAQTIGKSXSHVANXMRLLXLPDEVQSYLVSGELTAXHARAIAAAADPVALAKQIIEGGLSVRETEALARKAPNLSAGKSKGGRPPRVKDTDTQALESDLSSVLGLDVSIDHRGSTGTLTITYATLEQLDDLCNRLTRGI
# Variants of: B1
# Test: one-hybrid fitness for binding parS DNA (scaled: cognate 1, non-cognate 0); higher = stronger binding
# Conditions: with parS DNA site
# Summary of the method: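 Pre- and post-selection plasmids were Illumina-sequenced, three replicate libraries were pooled, and any variant with under 10 reads was removed. The libraries were Caulobacter ParB with four specificity codons randomised, selected in E. coli USO through a HIS3 reporter whose site is 19 bp from the promoter. Cells grew 48 hours at 37°C on M9 without histidine, with 0.1 mM IPTG and 5 mM 3-AT. Fitness is the log change in variant-to-wild-type read ratio, rescaled against cognate and non-cognate.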
row,Variant,one-hybrid fitness for binding parS DNA
1,AHCT,≤ 0.2
2,SYTS,≤ 0.2
3,LAQL,≤ 0.2
4,LSDG,≤ 0.2
5,ISTA,≤ 0.2
6,MTHL,≤ 0.2
7,CYFG,≤ 0.2
8,RKLH,0.223
9,RKYF,≤ 0.2
10,RKIY,0.352
11,RKLT,0.856
12,RKHT,0.756
13,RKYK,≤ 0.2
14,RKIT,0.675
15,RKHH,≤ 0.2
16,RKPT,0.412
17,RKYT,0.868
18,RKHP,≤ 0.2
19,RKLN,0.351
20,YKNL,≤ 0.2
21,VDMS,≤ 0.2
22,HRNI,≤ 0.2
23,NWKR,≤ 0.2
24,FKRH,≤ 0.2

row,Variant,one-hybrid fitness for binding parS DNA
1,TTLP,≤ 0.2
2,LGQS,≤ 0.2
3,DPGV,≤ 0.2
4,ITRV,≤ 0.2
5,WNTN,≤ 0.2
6,RKDK,≤ 0.2
7,RKGQ,≤ 0.2
8,RKRQ,≤ 0.2
9,RKQT,0.729
10,RKQH,≤ 0.2
11,RKDT,0.832
12,RKGM,0.262
13,RKGT,0.764
14,RKDY,0.38
15,RKQP,≤ 0.2
16,RKRR,≤ 0.2
17,RKRT,0.658
18,TDGD,≤ 0.2
19,RCPL,≤ 0.2
20,WHLG,≤ 0.2
21,CRRN,≤ 0.2
22,ITGW,≤ 0.2
23,RLDQ,≤ 0.2
24,RLNE,≤ 0.2

row,Variant,one-hybrid fitness for binding parS DNA
1,RLDC,0.938
2,RLNK,≤ 0.2
3,RLNC,0.94
4,RLDF,0.229
5,TYDG,≤ 0.2
6,RNRT,0.786
7,RNSY,0.399
8,RNWT,0.535
9,RNWY,0.275
10,RNST,0.746
11,RNWF,≤ 0.2
12,RNPT,0.307
13,RNSM,0.238
14,RNRM,0.345
15,RNRR,≤ 0.2
16,RNIT,0.427
17,RNYT,0.66
18,QFRW,≤ 0.2
19,LVVI,≤ 0.2
20,PETN,≤ 0.2
21,YEDL,≤ 0.2
22,KWKD,≤ 0.2
23,VTLP,≤ 0.2
24,HAAI,≤ 0.2

row,Variant,one-hybrid fitness for binding parS DNA
1,PKVP,≤ 0.2
2,RNQM,0.228
3,RNHD,≤ 0.2
4,RNLT,0.683
5,RNLH,≤ 0.2
6,RNGT,0.696
7,RNGR,≤ 0.2
8,RNLP,≤ 0.2
9,RNQR,≤ 0.2
10,RNGY,0.306
11,RNQT,0.74
12,RNHT,0.723
13,RNHN,0.346
14,QRGN,≤ 0.2
15,GVHD,≤ 0.2
16,VTSQ,≤ 0.2
17,MGWS,≤ 0.2
18,QCRG,≤ 0.2
19,QHQC,≤ 0.2
20,LAPW,≤ 0.2
21,HMRI,≤ 0.2
22,VDML,≤ 0.2
23,HQSC,≤ 0.2
24,DSFI,≤ 0.2

row,Variant,one-hybrid fitness for binding parS DNA
1,LCFF,≤ 0.2
2,ETSR,≤ 0.2
3,RNCQ,≤ 0.2
4,RNCT,0.612
5,RNCM,≤ 0.2
6,QRCF,≤ 0.2
7,DGSS,≤ 0.2
8,YRDA,≤ 0.2
9,AKTQ,≤ 0.2
10,RRPC,0.796
11,RRIQ,≤ 0.2
12,RRIC,0.71
13,RRIY,0.332
14,RRPM,0.215
15,SLCD,≤ 0.2
16,HGNW,≤ 0.2
17,EVCS,≤ 0.2
18,LNAY,≤ 0.2
19,AANM,≤ 0.2
20,ILWI,≤ 0.2
21,ALYC,≤ 0.2
22,DAAA,≤ 0.2
23,RAFA,0.624
24,RAAA,0.592

row,Variant,one-hybrid fitness for binding parS DNA
1,NAAA,≤ 0.2
2,NQKR,≤ 0.2
3,LMTS,≤ 0.2
4,GGWG,≤ 0.2
5,HSNS,≤ 0.2
6,QTKP,≤ 0.2
7,RHFK,≤ 0.2
8,RHFC,0.799
9,RHAF,≤ 0.2
10,RHAC,0.933
11,RHFR,≤ 0.2
12,RHAR,≤ 0.2
13,QLSE,≤ 0.2
14,TNGD,≤ 0.2
15,RMVA,0.611
16,RMKA,0.735
17,DMVA,≤ 0.2
18,EGMC,≤ 0.2
19,HPGG,≤ 0.2
20,CLLW,≤ 0.2
21,RSNN,0.445
22,REDT,≤ 0.2
23,RSNP,≤ 0.2
24,RCYT,0.963

row,Variant,one-hybrid fitness for binding parS DNA
1,REYT,≤ 0.2
2,RPYT,≤ 0.2
3,RSNT,0.911
4,RDDT,≤ 0.2
5,RSDT,0.696
6,RSDM,≤ 0.2
7,RCDT,0.813
8,RPDT,≤ 0.2
9,SYNF,≤ 0.2
10,QNNL,≤ 0.2
11,QNNR,≤ 0.2
12,VNTR,≤ 0.2
13,TLTC,≤ 0.2
14,VASF,≤ 0.2
15,ARLY,≤ 0.2
16,RSRH,0.232
17,RCRT,0.818
18,RPNT,≤ 0.2
19,RERT,0.216
20,RDYT,≤ 0.2
21,RSYT,0.846
22,RSRT,0.832
23,RPRT,≤ 0.2
24,RSRP,≤ 0.2

row,Variant,one-hybrid fitness for binding parS DNA
1,RENT,≤ 0.2
2,RCNT,0.879
3,SLNY,≤ 0.2
4,EHPE,≤ 0.2
5,LPKC,≤ 0.2
6,QHRW,≤ 0.2
7,TTHM,≤ 0.2
8,QPTM,≤ 0.2
9,YDPM,≤ 0.2
10,GMKG,≤ 0.2
11,RWAN,0.26
12,RWFY,≤ 0.2
13,RWFN,≤ 0.2
14,RWAS,0.876
15,RWAD,≤ 0.2
16,RWFS,0.691
17,GDED,≤ 0.2
18,SDVG,≤ 0.2
19,NRQA,≤ 0.2
20,NRGA,≤ 0.2
21,RRSA,0.693
22,RRQA,0.699
23,NRHA,≤ 0.2
24,RRGA,0.749

row,Variant,one-hybrid fitness for binding parS DNA
1,DRSA,≤ 0.2
2,NRSA,≤ 0.2
3,DRHA,≤ 0.2
4,RRHA,0.693
5,RGGA,0.285
6,DRQA,≤ 0.2
7,GDYT,≤ 0.2
8,HYRC,≤ 0.2
9,YDLT,≤ 0.2
10,IYQL,≤ 0.2
11,WAPR,≤ 0.2
12,MWAV,≤ 0.2
13,ANEG,≤ 0.2
14,LPHA,≤ 0.2
15,SKVC,≤ 0.2
16,PETH,≤ 0.2
17,NRCA,≤ 0.2
18,NRNA,≤ 0.2
19,RRDA,0.851
20,RRLA,0.815
21,DRLA,≤ 0.2
22,NRLA,≤ 0.2
23,RRNA,0.627
24,DRNA,≤ 0.2

row,Variant,one-hybrid fitness for binding parS DNA
1,DRCA,≤ 0.2
2,RRCA,0.761
3,QLGG,≤ 0.2
4,IAPM,≤ 0.2
5,RPYR,≤ 0.2
6,TTSM,≤ 0.2
7,ICYT,≤ 0.2
8,SEWR,≤ 0.2
9,NRYA,≤ 0.2
10,RRRA,0.501
11,RRYA,0.813
12,DLNV,≤ 0.2
13,GSGS,≤ 0.2
14,YIFC,≤ 0.2
15,INTG,≤ 0.2
16,RVET,0.691
17,RVEN,0.294
18,RVEH,≤ 0.2
19,RVEM,0.231
20,RVEP,≤ 0.2
21,RVES,0.948
22,RVED,≤ 0.2
23,RVEC,0.805
24,RVEF,≤ 0.2

row,Variant,one-hybrid fitness for binding parS DNA
1,RVEK,≤ 0.2
2,RVEG,0.813
3,RVEI,≤ 0.2
4,HNSL,≤ 0.2
5,FLAG,≤ 0.2
6,RRQE,≤ 0.2
7,SFER,≤ 0.2
8,HAWC,≤ 0.2
9,PTHS,≤ 0.2
10,RYAA,0.559
11,PYFA,≤ 0.2
12,RYFA,0.573
13,NYFA,≤ 0.2
14,NNWM,≤ 0.2
15,DTAQ,≤ 0.2
16,AYES,≤ 0.2
17,PDYS,≤ 0.2
18,LGYC,≤ 0.2
19,PVSM,≤ 0.2
20,NIVA,≤ 0.2
21,RIVA,0.585
22,RIKA,0.745
23,YQPY,≤ 0.2
24,GEYG,≤ 0.2

row,Variant,one-hybrid fitness for binding parS DNA
1,TWSS,≤ 0.2
2,LCRP,≤ 0.2
3,RKNG,0.907
4,RKNR,≤ 0.2
5,RKDH,0.231
6,RKDG,0.939
7,RKNQ,≤ 0.2
8,RKDN,0.329
9,TSWS,≤ 0.2
10,KARL,≤ 0.2
11,PVGS,≤ 0.2
12,QVWC,≤ 0.2
13,RHFP,≤ 0.2
14,RHAT,0.865
15,RHAM,0.28
16,RHAY,0.403
17,RHFN,0.319
18,RHFT,0.707
19,HWFS,≤ 0.2
20,RPMV,≤ 0.2
21,ETTA,≤ 0.2
22,SPEG,≤ 0.2
23,RPSC,≤ 0.2
24,RSSN,0.436

row,Variant,one-hybrid fitness for binding parS DNA
1,RSSC,0.966
2,RCSC,0.961
3,RSSH,≤ 0.2
4,RESC,0.215
5,TKKI,≤ 0.2
6,QGCC,≤ 0.2
7,LEMT,≤ 0.2
8,CTGE,≤ 0.2
9,VMPA,≤ 0.2
10,NSSL,≤ 0.2
11,RLPQ,≤ 0.2
12,RLID,≤ 0.2
13,RLIH,0.21
14,RLIT,0.795
15,RLPT,0.58
16,RLPK,≤ 0.2
17,TGTF,≤ 0.2
18,DRTR,≤ 0.2
